According to PubChem BioAssay AID1259343 (VanderVen Lab, College of Veterinary Medicine, Cornell …, 2017):
Among all 6,200 compounds or so, about 2,900 (47%) were called active. Rule as the data show it: active = inhibition above about 50%; inactive = the rest. The set was probably picked from earlier hits. This is one part of the list.

experiment: Mycobacterium tuberculosis growth inhibition, primary screen (AID 1259343); details: inhibition: at 10 µM, hits give high values; outcome: 10 uM

| Structure (SMILES) | inhibition |
| --- | --- |
| CC(C)CNc1nn2cc(C(C)(C)C)nc2s1 | 43.8% (inactive) |
| CNC(=S)Nc1ccc(N2CCOCC2)cc1 | 101% (active) |
| COc1cccc(-c2cc(CC(=O)NCCC3=CCCCC3)no2)c1 | 83.2% (active) |
| CCc1nc2sc3c(NCCN(C)C)ncnc3c2c2c1CCCC2 | 47.1% (inactive) |
| CSc1c(C#N)c(SCC(=O)c2cc3ccccc3oc2=O)[nH]c(=O)c1C#N | 83% (active) |
| Cc1oc(-c2cc3c(cc2Cl)OCO3)nc1CN1CCCC1c1ccc(F)cc1 (stereo unspecified) | 19.7% (inactive) |
| COc1cccc(C(=O)Nc2ccc(S(=O)(=O)C(F)F)cc2)c1 | -1.65% (inactive) |
| N#Cc1cccc(CSc2nnc(-c3cccc(Br)c3)o2)c1 | 5.74% (inactive) |
| Fc1ccc(-c2nc3c(NCc4ccccc4)nccc3[nH]2)cc1F | 35.1% (inactive) |
| N#Cc1ccc(OS(=O)(=O)c2cccs2)cc1 | 51.7% (active) |
| Cc1ccc(-c2cc(C(=O)N(CCN(C)C)Cc3ccccc3)n(-c3ccccc3)n2)cc1C | 27.2% (inactive) |
| CCC(C)[C@H]1O[C@]2(CC[C@@H]1C)C[C@@H]1C[C@@H](C/C=C(\C)[C@@H](OC3C[C@H](OC)C(O[C@H]4C[C@H](OC)[C@@H](O)[C@H](C)O4)[C@H](C)O3)[C@@H](C)/C=C/C=C3\CO[C@@H]4[C@H](O)C(C)=C[C@@H](C(=O)O1)[C@]34O)O2 (stereo partly specified) | 67.3% (active) |
| CC(C)Cc1nnc(NC(=O)c2cccc(C#N)c2)s1 | 20.8% (inactive) |
| CN(Cc1ccccc1C#N)c1ccc2ccccc2c1 | 30.3% (inactive) |
| O=C(OCC(=O)N(C1CCCCC1)C1CCCCC1)c1ccc([N+](=O)[O-])o1 | -1.53% (inactive) |
| Clc1ccc(N=C2SCCN2C2CCCCC2)cc1 | 90.5% (active) |
| O=C(NN=CC(Br)=Cc1ccccc1)c1cnccn1 | -13.9% (inactive) |
| COc1ccc([C@@H]2CC(=O)c3c(O)cc(O)cc3O2)cc1O | 67.2% (active) |
| CC(=NNC(=S)NC1CCCCC1)c1cccs1 | -36.2% (inactive) |
| CCc1c(C)nc(-n2nc(C)cc2NC(=O)/C=C/c2ccc(OC)c(OC)c2)[nH]c1=O | 99.3% (active) |
| CC1CCN(C(=O)CCc2nc(-c3ccc(F)cc3)no2)CC1 | 87.9% (active) |
| CCCc1cc(=O)n2[nH]cc(-c3ccccc3)c2n1 | 11.4% (inactive) |
| O=C(Nc1ccccc1)c1cc(C2CCCN(C(=O)C/C=C/c3ccccc3)C2)on1 (stereo unspecified) | 43% (inactive) |
| Cc1cc2c(=O)n(Cc3ccco3)c(SCC(=O)c3cccs3)nc2s1 | 85.2% (active) |
| Cc1ccc(SCC(=O)N2CCN(Cc3ccccc3)C2=O)cc1 | 20.7% (inactive) |
| CN1CCN(C(=O)c2cc(COc3cncc(Cl)c3)on2)CC1c1ccccc1 (stereo unspecified) | 88% (active) |

| Structure (SMILES) | inhibition |
| --- | --- |
| CC1(C)CC[C@@]2(C(=O)O)C(C1)C1=CCC3[C@@]4(C)CC[C@H](O)C(C)(C)C4CC[C@@]3(C)[C@]1(C)C[C@@H]2O (stereo partly specified) | 69.3% (active) |
| CCOc1ccc(OCCCOc2ccc(CC)cc2)cc1 | -34% (inactive) |
| CCCSc1n[nH]c(=S)s1 | -46% (inactive) |
| COc1ccc(CN2N=NC3C(=O)N(c4ccc(OC)c(Cl)c4)C(=O)C32)cc1 (stereo unspecified) | 83.8% (active) |
| CCN(CC)CCN1CCN(c2ccnc3c(-c4cc(C(F)(F)F)cc(C(F)(F)F)c4)cnn23)CC1 | 37.6% (inactive) |
| COc1cccc(CN(C)Cc2nc(-c3cccs3)no2)c1 | 54.7% (active) |
| c1ccc(-c2nc(SCC3CCOCO3)oc2-c2ccccc2)cc1 (stereo unspecified) | -19.9% (inactive) |
| COc1ccc(-c2ccc(C(=O)N3CCC(C(N)=O)C3)c(F)c2)cc1 (stereo unspecified) | 69.6% (active) |
| Cc1cc(Oc2ccc(C(C)C)cc2)nc(SCc2ccc(F)c(F)c2)n1 | -1.84% (inactive) |
| CNc1ccc(-c2ccc(CC#N)cc2)cn1 | 38.5% (inactive) |
| Brc1ccc(OCc2nnc(-c3cccs3)o2)cc1 | 42.8% (inactive) |
| Cc1ccccc1CN1CCN(c2ccc(S(=O)(=O)C(F)F)cc2)CC1 | 27.6% (inactive) |
| CCc1nc(Nc2cccc(C(F)(F)F)c2)c2ccc(Cl)cc2n1 | 88.9% (active) |
| CCOC(=O)C1(CCc2ccccc2)CCCN(Cc2cccn2-c2ncccn2)C1 (stereo unspecified) | 13% (inactive) |
| O=c1[nH]c2cc(Cl)ccc2c(O)c1-c1ccc(Oc2ccccc2)cc1 | 17.5% (inactive) |
| COc1c(C)cc(C(=O)C2CCCN(Cc3cnc(SC)nc3)C2)cc1C (stereo unspecified) | 47.7% (inactive) |
| CC(C)c1cc(C(=O)NC2CCN(c3cccc(F)c3)CC2)n[nH]1 | 41.4% (inactive) |
| O=C(NC12CC3CC(CC(C3)C1)C2)c1cccs1 | 98.1% (active) |
| C1CCC(C(CC2CCCCN2)C2CCCCC2)CC1 (stereo unspecified) | 55.1% (active) |
| CCCc1cc(=O)[nH]c(-n2nc(C)cc2NC(=O)Cc2ccc(OC)c(OC)c2)n1 | 98.9% (active) |
| O=C(CSc1nnc(CCn2ccc(=O)[nH]c2=O)o1)N1CCc2ccccc2C1 | 4.33% (inactive) |
| Cc1nc2cc(NC(=O)C3(C)CCc4c(C)c(O)c(C)c(C)c4O3)ccc2s1 (stereo unspecified) | 68.5% (active) |
| COCc1cc(C(=O)N2Cc3ccccc3N(C)CC2C)no1 (stereo unspecified) | -8.57% (inactive) |
| CCOc1ccc(Cn2c(=O)oc3ccccc32)cc1 | 68.1% (active) |
| Cc1nc(C)c(-c2csc(Nc3cccnc3)n2)s1 | 35.7% (inactive) |
| COc1cc(C(=O)Nc2cc(Cl)ccc2N2CCSCC2)ccc1C | 12.9% (inactive) |

| Structure (SMILES) | inhibition |
| --- | --- |
| COc1ccc(CN(C)C2CC(=O)N(c3c(C)cccc3C)C2=O)c(OC)c1 (stereo unspecified) | 101% (active) |
| c1ccc2c(c1)OCC(CSc1nnnn1C1CCCC1)O2 (stereo unspecified) | 96.2% (active) |
| Clc1cc(CNCC2COc3ccccc3O2)cc2c1OCCO2 (stereo unspecified) | 11.4% (inactive) |
| Cc1ccc(NC(=O)c2ncoc2C(C)C)cc1Br | 40.1% (inactive) |
| Cc1cccc(-n2cc(CNCc3ccc(C)o3)c(-c3cccc(F)c3)n2)c1 | 46.5% (inactive) |
| c1csc(-c2nc(SCC3COc4ccccc4O3)n[nH]2)c1 (stereo unspecified) | -27.5% (inactive) |
| NCC[C@H](O)C(=O)N[C@@H]1C[C@H](N)[C@@H](O[C@H]2O[C@H](CN)[C@@H](O)[C@H](O)[C@H]2O)[C@H](O)[C@H]1O[C@H]1O[C@H](CO)[C@@H](O)[C@H](N)[C@H]1O | 98.7% (active) |
| C=CCN=c1scc(-c2ccccc2F)n1N=Cc1ccc2c(c1)OCCO2 | 9.72% (inactive) |
| Nc1ccc(Oc2ccc(Oc3ccc(N)cc3)cc2)cc1 | 72.7% (active) |
| COc1ccc(-c2ccc(NC(=O)c3cccnc3)c(C)c2)c(OC)c1OC | 40.8% (inactive) |
| CCCCSC1=C(C#N)C(=O)NC(C)S1 (stereo unspecified) | 27.6% (inactive) |
| Cc1[nH]ccc2c1[nH]c1cc(=O)ccc12 | 90.6% (active) |
| CN1/C(=C/C(=O)Nc2ccc(Cl)cc2)C(C)(C)c2ccccc21 | 1.72% (inactive) |
| O=C(O)CCN(CCc1ccccc1)c1nc(-c2ccc(Cl)cc2)nc2ccccc12 | 24.8% (inactive) |
| N#Cc1ccc(S(=O)(=O)N2CCN(c3ccccc3F)CC2)cc1 | 8.35% (inactive) |
| CCc1c(C)nc(-n2nc(C)cc2NC(=O)c2ccc(C(F)(F)F)cc2)[nH]c1=O | 101% (active) |
| O=S(=O)(NCCCC1CCCCC1)N1CCCCCC1 | 26.3% (inactive) |
| CC(=NNC(=O)c1cc(C)oc1C)c1ccc2c(c1)Nc1ccccc1S2 | 47.6% (inactive) |
| CCn1cc(C(CC(=O)O)c2cccc(F)c2)c2ccccc21 (stereo unspecified) | 18.8% (inactive) |
| Cc1ccsc1C=NNc1ncnc2sc(C)c(C)c12 | 66.9% (active) |
| COc1ccc(Cl)cc1CN(C)C(=O)Nc1ccc(F)cc1F | -16.8% (inactive) |
| Cc1c(C(=O)NCc2ccccc2C(F)(F)F)sc(=O)n1Cc1ccccc1F | 21% (inactive) |
| Fc1cccc(Nc2cc3[nH]c(-c4cccc(F)c4)cc3cn2)c1 | 30.6% (inactive) |
| CC(=NNC(=O)NC1CCCCC1)c1ccco1 | -56.6% (inactive) |
| NC(=O)c1ccc(CN2CCCc3cc(F)cc(F)c32)cc1 | 17.5% (inactive) |
| Clc1cccc(C2Nc3cccc4cccc(c34)N2)c1Cl | 97.7% (active) |

| Structure (SMILES) | inhibition |
| --- | --- |
| O=c1[nH]cc(F)c(=O)[nH]1 | 67.9% (active) |
| CC(C)(C)c1ccc(-c2ccnc3nc(N4CCN(C(=O)c5ccc([N+](=O)[O-])o5)CC4)nn23)cc1 | 74.3% (active) |
| C1=CC(c2ccc(C=NNc3nc4ccccc4s3)s2)CC1 (stereo unspecified) | 99.1% (active) |
| COCCNC(=O)Cc1cc(-c2cc3ccccc3o2)on1 | 34.7% (inactive) |
| Nc1ccc2nc(SCc3ccc(F)cc3)sc2c1 | 16.7% (inactive) |
| O=C(Nc1ccccc1N1CCCC1)c1cc(C2CC2)on1 | 36.3% (inactive) |
| CC(C)CCNC(=O)CSc1nc2ccccc2o1 | 6.9% (inactive) |
| O=c1[nH]n(-c2ccc([N+](=O)[O-])cc2)c(=O)c2ccccc12 | 90% (active) |
| Cc1ccc(CC(SCc2ccccc2)C(=O)O)cc1C (stereo unspecified) | 57.4% (active) |
| Cc1nc2ccc(I)cn2c1C=NNc1ccc2ccccc2c1 | 60.2% (active) |
| S=C(NCC1CCCO1)Nc1ccc(N2CCCCC2)cc1 (stereo unspecified) | 60.7% (active) |
| CCNC(=O)Cc1csc(SCc2ccc(C)cc2)n1 | 72.3% (active) |
| CC(CCc1ccccc1)NC(=O)c1c(O)nc2sccn2c1=O (stereo unspecified) | 62.6% (active) |
| COc1ccc(CC(=O)Nc2cc(C)nn2-c2nc3c(c(=O)[nH]2)CCC3)cc1OC | 101% (active) |
| Cc1ccc(N2CCN(C(=O)C34CC5CC(CC(C5)C3)C4)CC2)cc1Cl | 10.8% (inactive) |
| Nc1ncc(CN2CCCC(C(=O)Nc3ccc(-c4ccco4)cc3)C2)cn1 (stereo unspecified) | inactive |
| CCc1c(C)nc(-n2nc(C)cc2NC(=O)c2cccs2)[nH]c1=O | 101% (active) |
| Cc1oc(-c2ccc(F)cc2F)nc1CN(C)Cc1ccccc1C(F)(F)F | 30.1% (inactive) |
| CC(C)Oc1ccc(C(=O)Nc2ccc3c(c2)oc(=O)n3C)cn1 | 92.7% (active) |
| CC(=O)Nc1ccc(OCc2cccc(F)c2)c(Cl)c1 | 85.1% (active) |
| c1ccc(CCc2noc(CN3CCN(c4nc5ccccc5s4)CC3)n2)cc1 | 89.5% (active) |
| Clc1ccccc1C(c1ccccc1)(c1ccccc1)n1ccnc1 | 68.1% (active) |
| O=c1cc(CSc2nc3ncc(Cl)cc3[nH]2)nc2ccc(Br)cn12 | 101% (active) |
